Most compounds without a hit are left out; they make up all but 11% or so of the library.
Pf growth 48h: P. falciparum growth inhibition at 48 hours (one generation). P. falciparum luciferase growth in erythrocytes, 48 h. AID 504832. Potency, µM (top dose mostly 28.7 µM), usual class: inhibitors. 310,000 compounds, 5.9% hits
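Here the parasites carry a stable luciferase gene and grow inside erythrocytes in Albumax-based RPMI medium with compound for one erythrocytic cycle. Activity is scored as loss of luminescent signal.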
AMA1-RON2 inh: AMA1-RON2 (P. falciparum) interaction inhibition; AID 720542; 360,000 compounds, 0.2% hits; Potency, µM (doses to about 58.2 µM), usual class: inhibitors; AlphaScreen AMA1-biotinylated RON2 peptide binding; note: nearly all actives have a fitted effect of over 45% in size
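AMA1 (3D7) with his tag at 25 nM final met compounds first, then biotinylated RON2 peptide at 25 nM; detection used donor plus acceptor beads, 10 µg/mL apiece, read by AlphaScreen after 30 min at room temperature.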
Pf growth 96h: P. falciparum growth inhibition at 96 hour, primary screen for plastid delayed-death inhibitors. 320,000 compounds, 6.9% hits. Potency, µM (series often up to 28.7 µM), most hits filed as inhibitors. AID 504834. P. falciparum luciferase reporter growth, 96 h
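Luminescence readout: decreased luciferase signal marks inhibited growth of reporter-expressing P. falciparum in infected red cells (2% hematocrit, 0.05% parasitemia final), exposed to compound two generations (96 h, 37 C, 5% CO2).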
Sm TGR inh: blocks Schistosoma mansoni thioredoxin glutathione reductase. Q962Y6. purified TGR, DTNB reduction, TNB absorbance 405 nm. Potency, µM (series often up to 114 µM), hits mostly inhibitors. 360,000 compounds, 3% hits. AID 485364; note: nearly all actives have a fitted effect of over 60% in size
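First, TGR (20 nM dispensed) and NADPH were mixed with compound. Second, a 15 min room-temperature incubation followed. Third, further NADPH and then DTNB were added to start the reaction. Finally, TNB absorbance was monitored kinetically.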
NS1 inh: influenza NS1 inhibition. Potency, µM (doses to about 46.1 µM). 270,000 compounds, 0.4% hits; calls by dose curve; note: actives are rising curves; nearly all actives have a fitted effect of over 50% in size
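A cell-based growth assay was used: compounds that relieve NS1-induced slow growth of budding yeast raise OD600. Assay medium was yeast nitrogen base with ammonium sulphate and -URA supplement, pH 6.0, with 2% galactose.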
A number is an active result; n = inactive; u = inconclusive; x = not tested or not shown. Unless noted, calls come from the whole dose curve; as a rule, active = well fitted curve in the direction sought with a large enough effect; inconclusive = small, poorly fitted or top-dose-only effect, or another doubt; inactive = no such curve, though single readings can be large; an effect the other way counts as inactive or inconclusive.

SMILES	Pf growth 48h	AMA1-RON2 inh	Pf growth 96h	Sm TGR inh	NS1 inh
COc1ccc(C2c3[nH]c4ccccc4c3C[C@H]3C(=O)N(CCCO)CC(=O)N23)cc1OC (stereo not given in full)	n	n	n	n	n
C=CCOC(=O)C1=C[C@@H](c2ccc3c(c2)OCO3)C[C@@H](OCc2ccc(CO)cc2)O1	u	n	u	40µM	n
CCN1CCN(CCNC(=O)c2ccc(/C=C3/Sc4ccccc4N(Cc4ccccc4C)C3=O)cc2)CC1	11.7µM	n	n	n	x
COc1ccc2[nH]c(=O)c(CNc3ccc(C)cc3C)cc2c1	n	n	n	13µM	n
CCc1cc2c(=O)n(Cc3ccco3)c(SCc3c(C)noc3C)nc2s1	u	n	u	11.2µM	n
Cn1c2ccccc2c2nnc(SCC(=O)NC3CC3)nc21	n	n	n	n	n
Cc1ccccc1CN1C(=O)c2ccccc2Sc2ccc(C(=O)NCCN3CCOCC3)cc21	8.28µM	n	u	n	n
COc1ccc2c(C)nc(Nc3nc(C)cc(C)n3)nc2c1	13.1µM	n	4.65µM	11.2µM	n
O=C(O)C1C2C=CC(C2)C1C(=O)OCc1ccccc1 (stereo not given)	n	n	9.3µM	n	n
Cc1cc(C)nc(-n2ncc3c2CC(C)CC3=O)n1 (stereo not given)	n	n	n	n	n
COc1ccc(C(O)(CCC(C)C)C(CN2CCOCC2)c2ccc(Cl)cc2)cc1 (stereo not given)	1.7µM	n	n	n	n
Cc1cc(C)cc(NC(=O)N2CCCN(c3c(Cl)cncc3Cl)CC2)c1	u	n	u	n	n
COc1ccc(C)cc1NC(=O)CN1CCN(S(=O)(=O)c2ccc(Cl)cc2)CC1	12µM	n	u	n	n
O=C(Nc1nc2ccccc2n1CCN1CCCC1)c1ccc(Cl)cc1	u	n	u	u	n
O=C(NCc1ccccc1)C(c1ccc(C(F)(F)F)cc1)n1c(=O)c(-c2ccco2)nc2ccccc21 (stereo not given)	x	n	x	x	x
Cc1cc(C)cc(Nc2ccc([N+](=O)[O-])nc2[N+](=O)[O-])c1	u	n	u	u	n
Cc1ccc2[nH]c(=O)c(CN(Cc3cccs3)Cc3nnnn3Cc3ccccc3)cc2c1	12µM	n	n	n	u
Cc1ccc(OCC(=O)Nc2ccc(N3CCN(C(=O)c4ccco4)CC3)cc2)cc1C	n	n	n	n	n
O=C(Nc1sc2c(c1C(=O)NCc1ccccc1)CCCC2)c1cc(=O)c2ccccc2o1	x	x	x	n	x
COc1cccc(C(C(=O)NC2CCCCC2)N(C(=O)c2ccccn2)c2cccnc2)c1 (stereo not given)	n	n	1.7µM	n	n
Cc1ccc(C)c(NC(=O)CN2C(=O)NC(C)(c3ccc4c(c3)OCCO4)C2=O)c1 (stereo not given)	u	n	n	n	x
Cc1ccc2c(cnn2C(=O)CCC(=O)NCc2cccc(Cl)c2)c1	n	n	n	n	n
Cc1ccc(-c2nn(-c3ccccc3)cc2CN(Cc2ccccc2)C(=O)c2ccco2)o1	x	n	12µM	n	n
Clc1cc(Sc2ccc(Br)cc2)nnc1-c1ccccc1	u	n	n	n	n
N#Cc1ccc(C(=O)Nc2cc(S(=O)(=O)Nc3ccc(Cl)cc3)ccc2N2CCCCC2)cc1	13.1µM	n	10.4µM	n	n
SMILES	Pf growth 48h	AMA1-RON2 inh	Pf growth 96h	Sm TGR inh	NS1 inh
COc1ccc(CNc2nc(NCc3ccc(OC)c(OC)c3)n(C(=O)c3cccs3)n2)cc1OC	u	u	7.4µM	n	n
O=C(CN1CCN(S(=O)(=O)c2ccc(Br)cc2)CC1)c1ccc(O)c(O)c1	u	n	u	14µM	n
COc1ccc2[nH]c(=O)c(CN(Cc3cccs3)Cc3nnnn3C(C)(C)C)cc2c1	u	n	n	n	n
CCc1cccc(NC(=O)Cn2c3[n+](c4ccc(C(F)(F)F)cc42)CCCCC3)c1	4.7µM	n	1µM	n	n
O=C(Cn1ccccc1=S)c1ccc(Cl)c(Cl)c1	x	n	x	x	x
O=C1C2CCCN2c2ccc(S(=O)(=O)N3CCOCC3)cc2N1Cc1cccc(C(F)(F)F)c1 (stereo not given)	1µM	x	0.52µM	n	u
COc1ccc(S(=O)(=O)N2CCN(C)CC2)cc1	n	n	u	n	u
O=C(C1=C[C@H](c2coc3ccccc3c2=O)C[C@H](OCCCCO)O1)N1CCN(Cc2ccc3c(c2)OCO3)CC1	n	n	u	n	n
FC(F)(F)c1ccc2c(c1)n(Cc1ccccc1)c1[n+]2CCCCC1	6.6µM	n	u	u	x
Cc1ccc(C(NC(=O)N2CC(C)OC(C)C2)C(Cl)Cl)cc1F (stereo not given)	u	n	n	n	n
CCCCC(=O)NC(c1ccc(Cl)cc1Cl)c1ccc2cccnc2c1O (stereo not given)	1.9µM	n	n	n	n
O=C(CC(=O)c1ccccc1)CS(=O)(=O)c1ccccc1	x	n	x	x	x
Cc1ccc(/C=N/Nc2ccnc3cc(Cl)ccc23)c(C)c1	0.21µM	n	u	n	n
O=C(NCC1CCCO1)c1ccc(COc2ccccc2)o1 (stereo not given)	n	n	n	n	x
Cc1ccc(NC(=O)Cc2ccc(Cl)cc2)cc1S(=O)(=O)N1CCCCCC1	13µM	n	u	n	x
CCOc1ccccc1NC(=O)Cn1c(=O)n(Cc2cccs2)c(=O)c2cccnc21	x	x	x	n	x
COc1ccc(CNCCc2ccccc2F)c(OC)c1C	10.4µM	u	n	n	n
COc1cc(-c2nnc(SCC(=O)N(Cc3ccccc3)C(C)(C)C)o2)cc(OC)c1OC	10µM	n	3.7µM	n	n
Cc1coc(C)c1C(=O)CC1(O)C(=O)N(CCc2ccccc2)c2ccccc21 (stereo not given)	n	n	x	14µM	n
CCOC(=O)c1ccc(NC(=O)COc2ccccc2OC)cc1	u	n	n	n	n
CCOc1ccc2[nH]c(=O)c(CN(Cc3cccs3)Cc3nnnn3C(C)(C)C)cc2c1	12µM	n	n	n	n
CC(=O)c1ccc(NC(=O)CSc2nccn2Cc2ccco2)cc1	x	x	x	n	x
CC(=O)c1ccc(OCC(=O)Nc2cccc(C(=O)Nc3c(C)n(C)n(-c4ccccc4)c3=O)c2)cc1	x	n	x	x	x
Cc1ccc(-c2nn(-c3ccccc3)cc2C(=O)O)o1	n	x	n	20µM	n
Cc1nonc1C(=O)N1CCCC(N2CCN(c3ccc(F)cc3)CC2)C1 (stereo not given)	n	n	u	n	n
COC(=O)c1ccccc1NC(=O)N1CCN(c2ccc(F)cc2)CC1	n	n	4.1µM	n	n
Cc1ccc(C)c(S(=O)(=O)N2CCN(C(=O)c3ccc(-n4cncn4)c([N+](=O)[O-])c3)CC2)c1	u	n	11.7µM	n	x
Cc1noc(C)c1S(=O)(=O)N1CCCC(C(=O)NCCc2ccc(Cl)cc2)C1 (stereo not given)	12µM	n	x	n	n
CC1CN(C(=O)c2cccc(C(=O)N3CC(C)OC(C)C3)c2)CC(C)O1 (stereo not given)	n	n	15µM	n	n
CC(C)COc1ccc(C(=O)Nc2cc(S(=O)(=O)N3CCOCC3)ccc2N2CCCC2)cc1	8.28µM	n	u	n	x
